Assay results as given in ChEMBL document CHEMBL2218924, “A broad activity screen in support of a chemogenomic map for kinase signalling research and drug discovery” (Biochem J, 2013).

Biological target: T1, Ephrin type-A receptor 3 (Homo sapiens) (UniProt P29320)
T1 sequence (whole entry): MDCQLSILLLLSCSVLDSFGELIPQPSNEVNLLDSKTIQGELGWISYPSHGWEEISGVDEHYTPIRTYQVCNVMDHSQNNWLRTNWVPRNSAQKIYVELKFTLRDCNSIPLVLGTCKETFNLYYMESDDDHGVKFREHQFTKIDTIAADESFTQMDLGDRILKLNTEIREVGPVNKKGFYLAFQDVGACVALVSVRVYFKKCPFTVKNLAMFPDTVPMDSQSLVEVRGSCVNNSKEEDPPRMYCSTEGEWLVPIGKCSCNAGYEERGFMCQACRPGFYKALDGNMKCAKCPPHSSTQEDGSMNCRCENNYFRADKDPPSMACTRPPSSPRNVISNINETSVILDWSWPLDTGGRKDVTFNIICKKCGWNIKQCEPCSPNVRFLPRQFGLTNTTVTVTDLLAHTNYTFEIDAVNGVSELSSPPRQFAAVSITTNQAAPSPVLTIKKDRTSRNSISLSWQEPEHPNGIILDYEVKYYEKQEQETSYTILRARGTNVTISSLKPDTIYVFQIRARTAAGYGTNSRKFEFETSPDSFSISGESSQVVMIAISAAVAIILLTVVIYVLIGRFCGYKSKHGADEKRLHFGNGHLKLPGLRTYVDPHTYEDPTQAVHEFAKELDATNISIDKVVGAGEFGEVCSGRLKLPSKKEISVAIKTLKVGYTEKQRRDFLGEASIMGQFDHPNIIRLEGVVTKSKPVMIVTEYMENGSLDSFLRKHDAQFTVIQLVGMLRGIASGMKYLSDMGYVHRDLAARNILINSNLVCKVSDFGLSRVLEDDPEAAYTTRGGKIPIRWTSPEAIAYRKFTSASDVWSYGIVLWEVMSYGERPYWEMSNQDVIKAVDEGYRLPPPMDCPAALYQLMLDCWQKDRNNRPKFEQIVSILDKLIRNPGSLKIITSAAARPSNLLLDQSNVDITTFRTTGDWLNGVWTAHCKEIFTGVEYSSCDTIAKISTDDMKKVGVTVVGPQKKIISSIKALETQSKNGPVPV
Details: at 10 µM

SMILES | residual activity [%]
Cn1sc(=O)n(Cc2ccccc2)c1=O | 86
Nc1n[nH]c2nc3ccccc3nc12 | 98
CCCC(=O)Oc1ccc2[nH]c(C(=O)c3cc4ccccc4[nH]3)cc2c1 | 105
CC(C)(C)n1nc(Cc2cccc3ccccc23)c2c(N)ncnc21 | 8
Fc1ccc(-c2nc3n(c2-c2ccncc2)CCS3)cc1 | 90
O=C1C(Cl)=C(N2C(=O)CCC2=O)C(=O)c2ccccc21 | 89
COc1ccc(-c2cnc3c(-c4ccsc4)cnn3c2)cc1 | 87
O=C(CCCc1ccc(-c2ccccc2F)cc1)Nc1ccc(O)cc1 | 111
Nc1ncnc2[nH]nc(Nc3ccc(F)cc3)c12 | 42
Nc1ncnc2c1cnn2-c1ccccc1 | 84
CCCCc1c(-c2ccc(O)cc2)[nH]c2nccnc12 | 30
CN(C)S(=O)(=O)c1ccc2c(c1)/C(=C/c1cc3c([nH]1)CCCC3)C(=O)N2 | 77
O=C(O)/C=C/c1cc(Br)c(Br)c(Br)c1Br | 79
NC(=O)Nc1sc(-c2ccc(F)cc2)cc1C(N)=O | 33
O=C1Nc2ccc(Cl)cc2/C1=C/c1cc(Cl)c(O)c(Cl)c1 | 54
